Legend:
Assay in all cases: PBM binding z-score (relative to random genomic background probes); higher = stronger binding; sequences stand for … in GC…GCGATTGACAGCGTAGAATGAAGG
[1] = test system: FXR:RXRa (NR concentration 270 nM, RXRa partner concentration 90 nM)
How it was run: (§1)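 Each nuclear receptor dimer, without ligand, was incubated for 1 h on custom Agilent 4×180K protein-binding microarrays. Binding was detected with antibodies against each partner (one per run), and scanned fluorescence was regression-normalized. The binding z-scores are referenced to random human genomic background probes.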

[2] = test system: LXRa:RXRa (NR concentration 270 nM, RXRa partner concentration 90 nM)
How it was run: as §1

[3] = test system: LXRa homodimer (NR concentration 270 nM)
How it was run: as §1

[4] = test system: LXRb:RXRa (NR concentration 270 nM, RXRa partner concentration 90 nM)
How it was run: as §1

[5] = test system: LXRb homodimer (NR concentration 270 nM)
How it was run: as §1

[6] = test system: PPARa:RXRa (NR concentration 270 nM, RXRa partner concentration 90 nM)
How it was run: as §1

[7] = test system: PPARg:RXRa (NR concentration 180 nM, RXRa partner concentration 90 nM)
How it was run: as §1

[8] = test system: PPARg:RXRa 270nM:90nM, anti-RXR (NR concentration 270 nM, RXRa partner concentration 90 nM)
How it was run: as §1

[9] = test system: PPARg:RXRa 30nM:10nM, anti-RXR (NR concentration 30 nM, RXRa partner concentration 10 nM)
How it was run: as §1

[10] = test system: PPARg:RXRa 90nM:30nM, anti-RXR (NR concentration 90 nM, RXRa partner concentration 30 nM)
How it was run: as §1

[11] = test system: PPARg:RXRa DBDmut IVT, anti-RXR (DBD mutation: RXRa K156A/R161A, NR concentration 270 nM, RXRa partner concentration 90 nM)
How it was run: as §1

[12] = test system: PPARg:RXRa IVT, anti-PPARg (NR concentration 270 nM, RXRa partner concentration 90 nM)
How it was run: as §1

[13] = test system: PPARg DBDmut:RXRa IVT, anti-PPARg (DBD mutation: PPARg1 K132A/R137A, NR concentration 270 nM, RXRa partner concentration 90 nM)
How it was run: as §1

[14] = test system: PPARg DBDmut IVT, anti-PPARg (DBD mutation: PPARg1 K132A/R137A, NR concentration 270 nM)
How it was run: as §1

[15] = test system: PPARg homodimer (NR concentration 180 nM)
How it was run: as §1

[16] = test system: PXR:RXRa (NR concentration 270 nM, RXRa partner concentration 90 nM)
How it was run: as §1

[17] = test system: PXR homodimer (NR concentration 270 nM)
How it was run: as §1

[18] = test system: RARa:RXR (NR concentration 270 nM, RXRa partner concentration 90 nM)
How it was run: as §1

[19] = test system: RARa homodimer (NR concentration 270 nM)
How it was run: as §1

[20] = test system: RARb:RXRa (NR concentration 270 nM, RXRa partner concentration 90 nM)
How it was run: as §1

Sequence	PBM binding z-score [1]	PBM binding z-score [2]	PBM binding z-score [3]	PBM binding z-score [4]	PBM binding z-score [5]	PBM binding z-score [6]	PBM binding z-score [7]	PBM binding z-score [8]	PBM binding z-score [9]	PBM binding z-score [10]	PBM binding z-score [11]	PBM binding z-score [12]	PBM binding z-score [13]	PBM binding z-score [14]	PBM binding z-score [15]	PBM binding z-score [16]	PBM binding z-score [17]	PBM binding z-score [18]	PBM binding z-score [19]	PBM binding z-score [20]
TGAATAAGGTTAAAGATCAGGGAACGTGGCGTCG	2.83	2.57	0.114	1.71	0.337	3.91	4.41	5.68	4.08	5.9	1.52	2.45	0.601	0.358	1.06	1.73	0.429	3.27	0.953	2.35
ATCTCTAGGTAAGACTCAGATCAGTGAAGAACGC	0.264	0.336	0.262	-0.0617	0.692	-0.153	0.264	0.0019	0.134	0.3	1.51	1.26	-0.0293	0.583	0.669	-0.381	0.314	-0.0698	1.46	-0.146
CCAAGCAGGCCAGGGTCACTCAAGCATTTCGCTT	2.12	1.76	-0.279	1.95	-0.754	3.07	0.977	1.81	-0.229	0.599	0.264	0.738	-0.543	-1.4	1.53	2.65	-0.14	3.4	0.312	2.61
ATCGAAAGGGCGACGAGGTGAGTATACACCGTTT	0.314	0.222	-0.247	0.0783	-0.352	0.902	0.873	0.152	0.164	-0.136	-0.129	0.9	0.582	0.302	0.304	0.264	0.172	0.542	0.176	1.74
TCTAGTTGGTCAAACGTCACACACTCGAAATGCG	0.778	0.664	0.422	0.693	0.281	2.06	3.61	4.92	4.37	5.13	3.29	2.32	0.65	1.11	1.05	0.699	0.241	0.948	0.646	1.2
CGAATGAGGGCATGAGTTGATAGCAAATGCCGAT	0.504	0.377	-0.461	0.209	-0.511	1.7	1.92	1.99	0.599	1.49	4	3.15	0.455	-0.417	0.0655	0.525	0.166	0.61	-0.437	1.8
AGAACGAGGGCAATGAGTTGACAGCACGGGTGGC	0.329	0.24	-0.349	-0.388	-0.581	1.24	1.38	0.8	0.0302	0.423	3.68	2.54	0.168	0.4	-0.106	1.19	2.68	0.713	-0.225	2.12
TCGAGTAGGTTACCAATGGGGGATTCAGCTTTCT	0.454	1	-0.159	2.46	5.29	1.74	0.645	2.31	1.35	2.08	3.04	3.87	3.52	5.09	0.376	1.15	-0.444	1.17	-0.393	1.06
CTCGAAAGGTCGGTTGAGGTGAGTAGACGGATAA	2.24	1.85	0.0366	1.44	-0.503	2.76	0.386	1.51	0.222	0.586	-0.178	0.996	-0.252	-0.747	0.919	3.03	0.241	2.71	-0.0972	3.11
GGAACGAGGGCGTTCGAGTTGATAGCATGGCGAT	-0.0904	-0.232	-0.938	-0.656	-0.964	-0.0431	0.127	-0.547	-0.579	-0.797	1.14	0.591	-1.48	-0.922	-0.718	1.88	0.811	0.317	-0.727	0.422
ATACCAAGGTGAACGTGAGGTCGTTGATACTAAC	3.12	3.08	1.29	2.47	-0.133	2.87	2.13	1.87	0.56	1.48	2.44	3.17	1.14	0.95	1.83	4.23	1.48	3.21	0.99	2.43
ACTAGCATGCCAAGTTTGGGTCACTCAAACAAAG	0.0536	0.057	-0.432	0.606	-0.573	1.23	0.0927	0.138	-0.204	-0.214	-0.0858	0.673	-0.779	-0.563	0.0985	0.71	-0.444	1.14	-0.448	1.28
TCTAGTTGGTCAAAGGTCACACCCTCGAAATGCG	5.49	5.27	4.32	5.41	1.92	6.69	11.6	10.1	10.3	12.2	3.68	6.43	1.66	0.719	6.91	6.04	2.22	7.62	4.33	5.02
CAAACTAGGTCAAAGGTCATAGTCGAGCCAACCA	7.9	6.85	5.6	6.78	2.18	7.62	14	11.2	12.9	13.1	8.7	9.39	3.36	4.08	5.55	7.06	1.04	8.82	2.53	5.59
GCTTGTAGATCAAGGTTACGAAAGACTAAGCTAA	0.195	1.01	-0.347	0.883	-0.378	1.97	0.804	1.64	0.408	1.13	1.65	1.67	-0.122	-0.483	0.354	0.724	-0.00407	1.23	0.273	0.947

From the supplement of paper PMC6555819
